Source: PubChem BioAssay (NCI)
About 79,000 compounds went through this panel and 15% of them were active in at least one assay; those are over-represented in the sample as a whole. Active and inactive are the calls of the source. No stated cut-off is given here; in the data, active means growth inhibition above about 70%; inactive means the rest.

Key:
[1] = NCI Yeast Anticancer Drug Screen. Data for the rad50 strain (AID 155);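 further: 0% = growth of vehicle-only cultures of the same strain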; settings: S. cerevisiae rad50 strain growth inhibition, active compounds read high
Summary of the method: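 Yeast carrying a defined DNA repair defect were exposed to test compounds, and growth was compared with vehicle-treated controls to give percent inhibition.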

[2] = NCI Yeast Anticancer Drug Screen. Data for the mec2-1 strain (AID 157); settings: S. cerevisiae mec2-1 strain, active compounds read high
Summary of the method: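 Vehicle-treated cultures served as reference for growth inhibition of compound-exposed mec2-1 yeast.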

[3] = NCI Yeast Anticancer Drug Screen. Data for the sgs1 mgt1 strain (AID 161);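 further: 0% = growth of cultures given vehicle only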; settings: S. cerevisiae sgs1 mgt1 strain, active compounds read high
Summary of the method: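 Test agents were incubated with a DNA-repair-mutant yeast strain. Growth was then read and compared against vehicle-treated controls.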

[4] = NCI Yeast Anticancer Drug Screen. Data for the cln2 rad14 strain (AID 165);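 further: 0% = growth equal to vehicle treated cultures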; settings: S. cerevisiae cln2 rad14 strain, active compounds read high
Summary of the method: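 Each compound was tested on cln2 rad14 yeast. Inhibition of growth was calculated against vehicle-exposed controls.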

[5] = NCI Yeast Anticancer Drug Screen. Data for the bub3 strain (AID 167); settings: S. cerevisiae bub3 mutant strain, active compounds read high
Summary of the method: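 Compounds were applied to a genetically altered yeast strain carrying a cell-cycle control defect. Growth inhibition was scored against vehicle-treated controls.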

[6] = NCI Yeast Anticancer Drug Screen. Data for the mlh1 rad18 strain (AID 175); settings: S. cerevisiae mlh1 rad18 strain growth inhibition, active compounds read high
Summary of the method: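 Vehicle-treated cultures served as the reference for growth inhibition in a yeast strain carrying DNA damage repair alterations exposed to each compound.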

[7] = at 5.0 µM (retest, dose inferred, filed as 0.5)
[8] = at 50.0 µM (retest, dose inferred, filed as 5.0)

Measured: growth inhibition

O=C(Nc1cccc(Cl)c1)OCCN(CCOC(=O)Nc1cccc(Cl)c1)C(=O)Nc1cccc(Cl)c1
active: [1]; [8] 76% | [1]; at 50.0 µM 77.8% | [2]; [8] 80% | [3]; [8] 83% | [3]; at 50.0 µM 90.9% | [4]; [8] 77% | [4]; at 50.0 µM 90.4% | [5]; [8] 79% | [5]; at 50.0 µM 80.4% | [6]; [8] 81% | [6]; at 50.0 µM 83.2%
inactive: [1]; [7] 31% | [2]; [7] 27% | [2]; at 50.0 µM 51.4% | [3]; [7] 36% | [4]; [7] 54% | [5]; [7] 53% | [6]; [7] 62%

COc1cc(C2c3cc4c(cc3[C@@H](OCCN)[C@H]3COC(=O)C23)OCO4)cc(OC)c1O (stereo not given in full)
inactive: [1]; [7] 47% | [1]; at 50.0 µM 52.2% | [2]; [7] 11% | [2]; [8] 55% | [3]; [7] 29% | [3]; [8] 63% | [3]; at 50.0 µM 69.5% | [4]; [7] 29% | [4]; [8] 28% | [4]; at 50.0 µM 49.6% | [5]; [7] 24% | [5]; [8] 44% | [5]; at 50.0 µM 49.5% | [6]; [7] 19% | [6]; [8] 68%
active: [1]; [8] 93% | [2]; at 50.0 µM 77.2% | [6]; at 50.0 µM 80.7%

CCN1CC(=O)N(C)C1=S
active: [1]; at 50.0 µM 84.7% | [2]; at 50.0 µM 71.2% | [3]; at 50.0 µM 89% | [4]; at 50.0 µM 74.9% | [5]; at 50.0 µM 83.8% | [6]; at 50.0 µM 79.5%
inactive: [1]; [7] -9% | [1]; [8] 5% | [2]; [7] -6% | [2]; [8] -19% | [3]; [7] 8% | [3]; [8] -11% | [4]; [7] 20% | [4]; [8] 39% | [5]; [7] 12% | [5]; [8] 18% | [6]; [7] -5% | [6]; [8] -41%

O=c1oc2c(-c3ccccc3)cccc2c(O)c1-c1ccccc1
active: [2]; [8] 86% | [3]; [8] 87% | [5]; [8] 79% | [6]; [8] 81% | [6]; at 50.0 µM 70.5%
inactive: [1]; [7] -2% | [1]; [8] 58% | [1]; at 50.0 µM 48.6% | [2]; [7] -2% | [2]; at 50.0 µM 60.2% | [3]; [7] 3% | [3]; at 50.0 µM 58.9% | [4]; [7] 0% | [4]; [8] 36% | [4]; at 50.0 µM 33% | [5]; [7] -4% | [5]; at 50.0 µM 55% | [6]; [7] 0%

O=[N+]([O-])c1ccccc1CC(c1c[nH]c2ccccc12)c1c[nH]c2ccccc12
active: [1]; [8] 73% | [1]; at 50.0 µM 86% | [2]; [8] 74% | [2]; at 50.0 µM 80.7% | [3]; [8] 70% | [3]; at 50.0 µM 82.9% | [4]; [8] 80% | [4]; at 50.0 µM 78.9% | [5]; [8] 80% | [6]; [8] 81% | [6]; at 50.0 µM 87.3%
inactive: [1]; [7] 0% | [2]; [7] -1% | [3]; [7] -2% | [4]; [7] 1% | [5]; [7] -1% | [5]; at 50.0 µM 55.8% | [6]; [7] 1%

COc1ccc(/C=C2\CCCc3ccccc3C2=O)cc1
inactive: [1]; [7] -3% | [1]; [8] 33% | [1]; at 50.0 µM 60.2% | [2]; [7] 2% | [2]; at 50.0 µM 53.3% | [3]; [7] 9% | [4]; [7] -12% | [4]; [8] -3% | [4]; at 50.0 µM 20% | [5]; [7] 64% | [6]; [7] 5% | [6]; at 50.0 µM 62.2%
active: [2]; [8] 86% | [3]; [8] 86% | [3]; at 50.0 µM 77.7% | [5]; [8] 90% | [5]; at 50.0 µM 80.4% | [6]; [8] 81%

Cc1ccc2c(n1)C(=O)C=CC2=O
active: [1]; [8] 94% | [1]; at 50.0 µM 80.1% | [2]; [8] 94% | [2]; at 50.0 µM 89.5% | [3]; [8] 90% | [3]; at 50.0 µM 80.8% | [4]; [8] 77% | [5]; [8] 97% | [5]; at 50.0 µM 80.8% | [6]; [8] 93%
inactive: [1]; [7] 25% | [2]; [7] 5% | [3]; [7] 22% | [4]; [7] 22% | [4]; at 50.0 µM 22.9% | [5]; [7] 20% | [6]; [7] 17% | [6]; at 50.0 µM 36.2%

CC(/C=C/C(O)=C1/C(=O)CNC1=O)=C\[C@@H](C)[C@H]1O[C@@]2(C)O[C@H](C(=O)[C@@H]3O[C@@]32C)[C@@H]1C
active: [1]; [7] 98% | [1]; [8] 99% | [1]; at 50.0 µM 91.8% | [2]; [7] 99% | [2]; [8] 99% | [2]; at 50.0 µM 94.5% | [3]; [7] 98% | [3]; [8] 98% | [3]; at 50.0 µM 94.2% | [4]; [7] 97% | [4]; [8] 95% | [4]; at 50.0 µM 90.8% | [5]; [7] 98% | [5]; [8] 99% | [5]; at 50.0 µM 93.4% | [6]; [7] 98% | [6]; [8] 98% | [6]; at 50.0 µM 90.3%

O=C(NC1=C(Cl)C(=O)c2ccccc2C1=O)C(=O)C(C(=O)c1ccc2ccccc2c1)C1OC(=O)c2ccccc21 (stereo not given)
inactive: [1]; [7] 33% | [2]; [7] 16% | [2]; [8] 59% | [2]; at 50.0 µM 63.5% | [3]; [7] 30% | [4]; [7] 20% | [5]; [7] 22% | [6]; [7] 26%
active: [1]; [8] 85% | [1]; at 50.0 µM 89.8% | [3]; [8] 98% | [3]; at 50.0 µM 88.5% | [4]; [8] 95% | [4]; at 50.0 µM 88.1% | [5]; [8] 99% | [5]; at 50.0 µM 85.3% | [6]; [8] 83% | [6]; at 50.0 µM 88.8%

COc1ccccc1NC(=O)C1=C(C)NC(C)=C(C(=O)Nc2ccccc2OC)C1c1ccccc1[N+](=O)[O-]
inactive: [1]; [7] 13% | [1]; [8] 13% | [1]; at 50.0 µM 68% | [2]; [7] 4% | [2]; [8] 4% | [2]; at 50.0 µM 69.1% | [3]; [7] 2% | [3]; [8] 2% | [3]; at 50.0 µM 60.9% | [4]; [7] 0% | [4]; [8] 0% | [4]; at 50.0 µM 12% | [5]; [7] 5% | [5]; [8] 5% | [5]; at 50.0 µM 65.7% | [6]; [7] 13% | [6]; [8] 13% | [6]; at 50.0 µM 48.4%
